In PubChem BioAssay AID1626 (SRMLSC, 2009):
Hit rate of the full screen: of about 220,000 compounds, about 2,000 (0.91%) were called active. Roughly 2% stayed inconclusive and do not appear here. Cut-off read from the data, not from the text of the source: inconclusive = inhibition above about 80% without an active follow-up result; inactive = below that; test concentration not stated here. Only a sample is shown. Results with a measured potency or affinity are listed apart.

test: M. tuberculosis H37Rv growth inhibitors, H37Rv strain (AID 1626); conditions: hits give high values, concentration not given here;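 note: bacteria incubated seven days before Alamar blue readout; 0% = bacteria only wells and 100% = bacteria with antibiotic wells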

Structure (SMILES)	inhibition
COc1cccc(C(=O)Nc2nnc(Cc3ccc(OC)c(OC)c3)s2)c1	4.42% (inactive)
COC(=O)C1=C(C)N(Cc2ccco2)C(=O)N[C@H]1c1cccc(C(F)(F)F)c1	-4.29% (inactive)
COC(=O)C(NC(=O)CSc1nc(N)cc(=O)[nH]1)c1ccccc1 (centres undefined)	6.05% (inactive)
Cc1ccc(SCC(=O)N(C)C2CCS(=O)(=O)C2)cc1 (centres undefined)	71.9% (inactive)
O=C(N/N=C/c1ccc(OCCCF)cc1)c1ccc(C(F)(F)F)cc1	-7.89% (inactive)
O=C(CSc1nnc(CNc2ccc(F)cc2)n1Cc1ccccc1)NCc1ccco1	-3.56% (inactive)
CCN(CC)C1=N/C(=C\c2ccc(OC)cc2)C(=O)N1c1ccccc1	5.04% (inactive)
COc1cc(NC(=O)CSc2nc3ccccc3cc2Cc2ccccc2)cc(OC)c1	-2.51% (inactive)
CCCCCn1c(SCc2cccc(C)c2)nc2c1c(=O)[nH]c(=O)n2C	14.6% (inactive)
CC/C(=N\NC(=O)c1cccnc1)c1ccc2c(c1)OCCO2	3.21% (inactive)
CC1(C)CC(NC(=O)CCc2nnc(CCCCc3ccccc3)o2)CCO1 (centres undefined)	-4.26% (inactive)
Cc1ccc(NC(=S)N(CCN2CCOCC2)Cc2cc3cc4c(cc3[nH]c2=O)OCCO4)cc1	2.46% (inactive)
COc1cccc(CNc2ncc(Br)cc2Br)c1O	-8.94% (inactive)
Oc1ccc2ccccc2c1CNn1cnnc1	1.43% (inactive)
NC(=S)Nc1cnc2ccccc2c1	0.46% (inactive)
Cn1c(NCc2c(O)ccc3ccccc23)nc2ccccc21	6.55% (inactive)
COc1cccc(CNc2cccc3cccnc23)c1O	6.53% (inactive)
CCN(CC)C(=O)Nc1cnc2ccccc2c1	63.2% (inactive)
Cc1nc(SCC(=O)Nc2cccc(Cl)c2)n[nH]1	-3.06% (inactive)
O=C1CCC/C(=N\NC(=O)c2ccc(COc3ccccc3-c3ccccc3)cc2)C1	4.62% (inactive)

Structure (SMILES)	inhibition
Cc1cccc(N2CC(C(=O)OCC(=O)c3ccc(OC(=O)c4cccs4)cc3)CC2=O)c1C (centres undefined)	1.47% (inactive)
CN(CCOC(=O)c1ccc2c(c1)OCO2)C(C)(C)C	-1.44% (inactive)
CC1=CC2=NC(=O)/C(=C\c3cccn3CCOc3cc(C)ccc3C)C(=N)N2O1	12.3% (inactive)
O=C(CCc1ccccc1)N1N=C(c2ccncc2)CC1(O)C(F)(F)F (centres undefined)	-7.97% (inactive)
O=C(NCCN1CCCCC1)Nc1ccc(F)c(Cl)c1	-6.79% (inactive)
Cc1ccc(N=Nc2c(C)[nH]n(C(N)=S)c2=O)cc1	-3.59% (inactive)
Cc1[nH]n(C)c(=O)c1N=Nc1ccc(S(C)(=O)=O)cc1	-6.82% (inactive)
COc1ccc(-c2nnc(SCC(=O)NC(C)C)n2CC2CCCO2)cc1OC (centres undefined)	-10.3% (inactive)
COc1ccc(C2/C=C\CN(C(=O)Oc3ccc(C(F)(F)F)cc3)CC(=O)N2Cc2ccc(F)cc2)cc1 (centres undefined)	2.36% (inactive)
COc1ccc(C2/C=C\CN(C(=O)Nc3ccccc3)CC(=O)N2Cc2ccc(F)cc2)cc1 (centres undefined)	-8.73% (inactive)
COc1ccc(NC(=O)C(=O)NCCCn2ccnc2)cc1	-13.8% (inactive)
O=C(Nc1csc([N+](=O)[O-])c1)Nc1ccccc1Cl	76.8% (inactive)
O=C(Nc1csc([N+](=O)[O-])c1)Nc1c(Cl)cccc1Cl	0.45% (inactive)
O=C(CN(CCc1ccccc1)S(=O)(=O)c1ccc(Br)cc1)N/N=C/c1ccccc1C(=O)O	1.98% (inactive)
COc1ccc(-n2nc(C(N)=O)c(O)cc2=O)cc1	-4.24% (inactive)
COc1ccccc1CNC(=O)CN1C(=O)CSc2ccc(S(=O)(=O)N3CCCC3)cc21	-3.73% (inactive)
CCOC(=O)c1ccc(N2C(=O)c3n[nH]c(C)c3C2c2ccccc2)cc1 (centres undefined)	-3.14% (inactive)
CCOC(=O)c1ccc(N2C(=O)c3n[nH]c(C)c3C2c2ccco2)cc1 (centres undefined)	0.01% (inactive)
Cc1[nH]c2ccc(F)cc2c1CCN(Cc1cccnc1)C(=S)Nc1ccccc1	-0.56% (inactive)
CCCCCCCN1C2=NCCN2c2ccccc21	-5.76% (inactive)

Structure (SMILES)	inhibition
CCCCC1=CC2=CC(=O)C(C)(OC(=O)CC)C(=O)C2=CN1CCN1CCOCC1 (centres undefined)	2.28% (inactive)
CC1(C)CC(=O)C2=C(C1)OC(N)=C([N+](=O)[O-])C2c1cccs1 (centres undefined)	3.66% (inactive)
Cc1ccc(C2C(C#N)=C(N)OC3=C2C(=O)CC(C)(C)C3)s1 (centres undefined)	2.18% (inactive)
O=C1/C(=C/c2ccccc2Cl)N2CCC1CC2	7.2% (inactive)
Cc1ccc2c(c1)C(c1ccncc1)=NNC(c1ccc(F)cc1)=N2	5.08% (inactive)
COc1ccc(-c2ccc([C@H]3[C@@H]4C=CCC[C@@]4(C)C(=O)N3Cc3ccccc3)c(F)c2)cc1	21.9% (inactive)
COc1ccc(-c2ccc(OC)c([C@H]3[C@@H]4C=CCC[C@@]4(C)C(=O)N3Cc3ccccc3)c2)cc1OC	10.5% (inactive)
O=C(CCn1c(=O)oc2ccccc21)N(Cc1ccccc1)c1ccccc1	-1.76% (inactive)
Cc1nc2c(cnn2-c2ccccc2)c(=O)n1/N=C/c1ccccc1	3.66% (inactive)
COc1ccc(C(=O)Cc2nnc(C)s2)c(OC)c1	-1.08% (inactive)
Cc1[nH]c2ccccc2c1-c1csc(NC(=O)CN2CCOCC2)n1	1.74% (inactive)
O=C(COC(=O)c1cc(-c2ccccc2)nc2ccccc12)Nc1ccc2c(c1)OCO2	-6.74% (inactive)
O=C(COC(=O)c1c2c(nc3ccccc13)CCCC2)Nc1ccc2c(c1)OCO2	4.85% (inactive)
COc1ccc(S(=O)(=O)N2CCCCCC2)cc1C(=O)OC(C)C(N)=O (centres undefined)	-6.24% (inactive)
CCN(CCCNC(=O)C1CCCN(S(=O)(=O)c2cnc[nH]2)C1)c1ccccc1 (centres undefined)	-7.75% (inactive)
COc1ccc(C)cc1NC(=O)C(OC(=O)C1CC1)c1ccccc1 (centres undefined)	0.31% (inactive)
O=C(COC(=O)c1ccccc1)Nc1ccc(Cl)cn1	-1.7% (inactive)
COc1ccc(C(=O)OCC(=O)Nc2ccc(Cl)cn2)cc1	-2.66% (inactive)
O=C(CCN1C(=O)S/C(=C\c2cccs2)C1=O)NC1=NCCS1	-3.39% (inactive)
